Measurements: publication PMC5540273 (PLoS ONE, 2017)

Experiments:
Details in all cases: concentration: 1 μM,replicates: in singlicate; n = 1
MTOR = tested on: MTOR
MUSK = tested on: MUSK
MYLK2 = tested on: MYLK2
MYLK4 = tested on: MYLK4
MYLK = tested on: MYLK
MYO3A = tested on: MYO3A
MYO3B = tested on: MYO3B
NDR1 = tested on: T1, NDR1
T1 construct: gene STK38

NDR2 = tested on: NDR2
NEK10 = tested on: NEK10
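Also: KINOMEscan kinase panel screen.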

SMILES	%Inh (MTOR) [%]	%Inh (MUSK) [%]	%Inh (MYLK2) [%]	%Inh (MYLK4) [%]	%Inh (MYLK) [%]	%Inh (MYO3A) [%]	%Inh (MYO3B) [%]	%Inh (NDR1) [%]	%Inh (NDR2) [%]	%Inh (NEK10) [%]
NC(=O)c1cc(-c2ccccc2)cc2c(C3CCNCC3)c[nH]c12 [GSK301362]	3	21	40	99	15	0	0	0	0	24
C[C@H]1Oc2cc(cnc2N)-c2c(nn(C)c2C#N)CN(C)C(=O)c2ccc(F)cc21	0	11	18	10	10	10	17	31	25	19
Nc1nc(Nc2ccccc2)cc(-c2ccc3c(N)n[nH]c3c2)n1 [GSK2225749]	13	4	51	16	0	0	0	0	0	0
Cl.Oc1cc(-c2nc(-c3ccccc3)[nH]c2-c2ccncc2)ccc1Cl [SB-386023]	0	0	0	11	0	27	0	10	0	0
O=C(NCCCN1CCOC1=O)c1cnc(NCc2cc(Cl)ccc2Cl)nc1NC1CCCC1	19	11	0	6	14	0	16	31	0	13
CNC(=O)c1ccccc1Sc1ccc2c(/C=C/c3ccccn3)n[nH]c2c1	52	51	9	6	14	0	0	9	0	18
C[C@@H](Oc1cc(-c2cnn(C3CCNCC3)c2)cnc1N)c1c(Cl)ccc(F)c1Cl	2	75	20	30	21	0	0	19	6	60
C[C@@H]1CCN(C(=O)CC#N)C[C@@H]1N(C)c1ncnc2[nH]ccc12	51	11	6	4	0	8	0	0	12	0
Cl.Cl.NC[C@H](Cc1ccc(C(F)(F)F)cc1)NC(=O)c1cc(Br)c(-c2ccnc3[nH]ccc23)s1 [GSK1487252]	11	0	25	45	55	2	9	93.3	41	16
CCN(CC)CCOc1ccc(Nc2ncc3cc(-c4c(Cl)cccc4Cl)c(=O)n(C)c3n2)cc1 [SB-601273]	43	51	98.4	26	29	61	38	32	71	12
COc1ccc(C[C@@H](CN)NC(=O)c2cc(Br)c(-c3ccnc4[nH]ccc34)s2)cc1.Cl.Cl [GSK1389063]	17	20	52	98.5	99.6	10	0	96.8	78	23
CC(C)Nc1cc(-c2ccc3c(N)n[nH]c3c2)nc(N)n1 [GSK2221681]	9	0	23	37	18	0	0	10	0	13
Cc1n[nH]c2ccc(-c3cc(OC[C@@H](N)Cc4ccccc4)cnc3-c3ccoc3)cc12.O=C(O)C(F)(F)F.O=C(O)C(F)(F)F [GSK507358]	1	6	25	15	14	80	28	14	16	5
Cc1cc2cn[nH]c2cc1-c1cccc2c(N)c(C(N)=O)nnc12	3	0	0	10	71	14	0	85	0	86
CC(C)N1C(=O)Cc2cc(Nc3ncc(C(F)(F)F)c(NCc4cccc(S(C)(=O)=O)c4)n3)ccc21	0	15	0	0	10	0	3	35	0	0
Cc1ccc2c(-c3ccncc3)c(-c3ccc(F)cc3)nn2c1.Cl [GW461484]	9	0	17	3	13	0	7	29	0	9
Cc1cc(C(=O)Nc2ccc(Oc3ccc4nc(NC(=O)C5CC5)cn4n3)cc2)nn1-c1ccccc1	9	59	0	5	9	0	21	8	3	0
CN(C)CC(O)COc1ccc(Nc2nccc(-c3cnn4nc(N5CCOCC5)ccc34)n2)cc1 (stereo not drawn) [GW767488]	6	0	38	46	48	33	0	49	0	80
CCN(CC)CCCCNc1ncc2cc(-c3c(Cl)cccc3Cl)c(NC(=O)NC(C)(C)C)nc2n1	39	10	12	43	4	4	23	11	0	29
C=CC(=O)Nc1cc2c(Nc3ccc(F)c(Cl)c3)ncnc2cc1OCCCN1CCOCC1 [GW781483]	15	0	0	18	0	0	3	4	1	17
CN(C)CCOc1ccc(-c2cc(-c3c[nH]nc3-c3ccccn3)ccn2)cc1 [GW835314]	0	9	0	0	15	0	30	14	0	0
Cc1ccc(-n2nc(C(C)(C)C)cc2NC(=O)Nc2ccc(OCCN3CCOCC3)c3ccccc23)cc1 [GW839464]	19	0	0	0	3	0	15	5	2	0
O=C(NCCNc1ccnc(NCc2ccc(F)cc2)n1)c1cc2ccccc2s1 [GSK1379944]	1	5	0	1	14	0	0	0	0	0
Cl.Cl.Nc1nc(-c2ccc3c(N)n[nH]c3c2)cc(N2CCCC(NC(=O)c3ccccc3)C2)n1 (stereo not drawn) [GSK2286775]	39	0	0	27	11	22	0	20	0	16
Cc1occc1-c1nc(N)c(OC[C@@H](N)Cc2c[nH]c3ccccc23)cc1-c1cc2c(C)n[nH]c2cn1 [GSK1660450]	15	9	29	9	37	69	28	11	0	6
Cl.Cl.NC[C@H](CC1CCCCC1)NC(=O)c1cc(Br)c(-c2ccnc3[nH]ccc23)s1 [GSK1581427]	6	3	19	99.7	40	0	0	95.1	82	0
CCn1c(-c2nonc2N)nc2c(C#CC(C)(C)O)nc(OCCN)cc21.Cl.Cl [GSK902056]	13	20	33	6	4	0	0	31	16	6
